# Test results: PubChem BioAssay (NCATS)
# A number with no mark means an inactive call. Inconclusive results are not listed. Where a call stands in place of a potency, no number is given. The source made the active and inactive calls. Unless noted, calls come from the whole dose curve; as a rule, active = well fitted curve in the direction sought with a large enough effect; inconclusive = small, poorly fitted or top-dose-only effect, or another doubt; inactive = no such curve, though single readings can be large; an effect the other way counts as inactive or inconclusive.
# Key:
# [1] = Primary qHTS for small molecule stabilizers of the endoplasmic reticulum resident proteome: Secreted ER Calcium Modulated Protein (SERCaMP) assay (AID 1508630)
# How it was run: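 GLuc-SERCaMP-expressing SH-SY5Y cells, pretreated 16 h with compound, are challenged with thapsigargin to empty ER calcium stores; after 4 h, coelenterazine is added directly to the medium and luminescence is imaged.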
# [2] = molecular target: Rap guanine nucleotide exchange factor 3 (Homo sapiens) (UniProt O95398); assay: Confirmatory qHTS for agonist of cAMP-regulated guanine nucleotide exchange factor 3 (EPAC1) (AID 1645881);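 note: EPAC1 catalysed release of BODIPY-GDP from Rap1B seen as fluorescence loss; nearly all actives have a fitted effect of over 75% in size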
# [3] = molecular target: Rap guanine nucleotide exchange factor 4 (Homo sapiens) (UniProt Q8WZA2); assay: Confirmatory qHTS for agonist of cAMP-regulated guanine nucleotide exchange factor 4 (EPAC2) (AID 1645884);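 note: nucleotide exchange releases bodipy-GDP from Rap1 and this lowers its fluorescence; nearly all actives have a fitted effect of over 65% in size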
# [4] = molecular target: Rap guanine nucleotide exchange factor 4 (Homo sapiens) (UniProt Q8WZA2); assay: Confirmatory qHTS for antagonist of cAMP-regulated guanine nucleotide exchange factor 4 (EPAC2) (AID 1645885); note: nearly all actives have a fitted effect of over 25% in size
# [5] = molecular target: Rap guanine nucleotide exchange factor 3 (Homo sapiens) (UniProt O95398); assay: Counterscreen qHTS for antagonist of cAMP-regulated guanine nucleotide exchange factor 3 (EPAC1) (AID 1645888);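 note: fluorescence loss as bound BODIPY-GDP is released from Rap1B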
# How it was run: (§1)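 Rap1B-BODIPY-GDP 250 nM + GDP 50 uM; cpds 7-pt, final 9.74 nM–152 uM (activator mode) or from 7.32 nM upwards (inhibitor mode); RT; FI 480/540 nm at 5 and 30 min, then ± cAMP, reread.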
# [6] = molecular target: Rap guanine nucleotide exchange factor 3 (Homo sapiens) (UniProt O95398); assay: Counterscreen qHTS for agonist of cAMP-regulated guanine nucleotide exchange factor 3 (EPAC1) (AID 1645889); note: nearly all actives have a fitted effect of over 40% in size
# How it was run: as §1
# [7] = qHTS assay for small molecule agonists of the antioxidant response element (ARE) signaling pathway measured by Nrf2-dependant transcriptional activity (AID 720636; active = well fitted curve in the direction sought with a large enough effect in the repeat runs; an effect the other way counts as inactive or inconclusive;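 note: HepG2 cells with an ARE-driven luciferase reporter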)
# How it was run: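 We exposed ARE-luc HepG2 cells, seeded in assay medium with 1% dialyzed FBS and allowed 6 hr to adhere, to test compounds overnight (16 hr, 37 C) before measuring luciferase with ONE-Glo.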
# [8] = molecular target: Cytochrome P450 2D6 (Homo sapiens) (UniProt P10635); assay: qHTS Assay for Inhibitors and Substrates of Cytochrome P450 2D6 (AID 891);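 note: luciferin methyl ether substrate demethylated by CYP2D6 with NADPH regeneration; nearly all actives have a fitted effect of over 60% in size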
# How it was run: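 Human CYP2D6 (5 nM) with 30 uM Luciferin-ME EGE (at Km) in 100 mM KPO4, compound preincubated 10 min, then NADPH regeneration system for 60 min at room temperature. Luciferin read by luminescence; normalized to 1.43 uM quinidine.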
# [9] = molecular target: Pyruvate kinase PKM (Homo sapiens) (UniProt P14618); assay: qHTS Assay for Inhibitors of Human Muscle Pyruvate Kinase (AID 958); settings: purified human PKM enzyme activity
# How it was run: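 A coupled luminescent readout tracked ATP made from ADP by purified PKM2. Final conditions included 0.1 nM enzyme, PEP and ADP at 0.5 and 0.1 mM, pH 7.2 imidazole buffer with BSA, and a one-hour room-temperature reaction.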
# [10] = Confirmation and Secondary Assay for Modulators of Hemoglobin Beta Chain Splicing at IVS2 654 locus (AID 910);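 note: HeLa cells stably carrying EGFP split by mutant beta-globin IVS2-654 intron; per-well total GFP intensity by laser scanning cytometry after 2-day treatment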
# How it was run: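 Readout: per-well total peak green fluorescence (488 nm ex, 500–520 nm em) from objects 5–250 µm, reflecting correct splicing of an EGFP-654 reporter. Compounds were applied for 2 days at 37 °C to overnight-plated HeLa EGFP-654 cells; controls were DMSO and 500 nM IVS2-654 PNA.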
# [11] = Confirmation and Secondary Assay for Modulators of Hemoglobin Beta Chain Splicing at IVS2 705 locus (AID 930);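 note: HeLa cells stably expressing the EGFP-705 splicing reporter; GFP fluorescence per well restored by corrected splicing of the IVS2-705 intron in EGFP; series mostly up to about 46 µM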
# How it was run: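 Stable HeLa line with EGFP disrupted by mutant beta-globin intron 2 (705). Overnight attachment, then 2 days of compound at 37C, 5% CO2. Signal: peak GFP intensity summed over objects 5-250 µm.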
# [12] = qHTS Assay for Identification of Small Molecule Antagonists for Thrombopoietin (TPO) Signaling Pathway (AID 918); settings: TPO-dependent cell signaling reporter, antagonist mode; note: potency is the fitted concentration of half-maximal effect; nearly all actives have a fitted effect of over 60% in size
# How it was run: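 Ba/F3 (murine, hTPO-R, GPIIb-luc reporter); overnight IL-3 withdrawal; cpd + TPO 26 pM final (EC50); 24 h 37 C/5% CO2; Steadylite luminescence after 10 min RT.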
# [13] = molecular target: Pyruvate kinase (Leishmania mexicana) (UniProt Q27686); assay: qHTS Validation Assay for Activators of Leishmania Mexicana Pyruvate Kinase (AID 959)
# How it was run: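 Mutant LmPYK (E451W), 0.2 nM, plus 0.5 mM PEP and 0.1 mM ADP in 50 mM imidazole pH 7.2 containing 0.01% Tween 20 and 0.05% BSA. Incubated 1 h at room temperature; luminescence via PKLight, normalized to DMSO.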
# [14] = molecular target: Cytochrome P450 2C19 (Homo sapiens) (UniProt P33261); assay: qHTS Assay for Inhibitors and Substrates of Cytochrome P450 2C19 (AID 899); note: potency is the fitted concentration of half-maximal effect; nearly all actives have a fitted effect of over 60% in size
# How it was run: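 Reactions contain 5nM enzyme, 10uM Luciferin-H EGE (KM) and 50mM KPO4; compound preincubates 10 min at 37C, NADPH regeneration starts turnover for 60 min. Luminescence after detection reagent gives activity.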
# [15] = qHTS for Inhibitors of Ubiquitin-specific Protease USP2a Using CHOP2 as the Reporter: K633 Counterscreen (AID 652168); note: series mostly up to about 57 µM
# How it was run: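 Cell-free interference counterscreen without USP2a: compounds pinned into enzyme-free buffer (20 mM Tris pH 8, 2 mM beta-mercaptoethanol, 0.05% Chaps), then DiUb K48-4IQF substrate added (100 nM stock); fluorescence read kinetically, Ex 525/Em 598.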
# [16] = qHTS for Inhibitors of Ubiquitin-specific Protease USP2a Using CHOP2 as the Reporter: Cytotox Assay (AID 652170); note: series mostly up to about 46 µM; nearly all actives have a fitted effect of over 70% in size
# How it was run: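 HCT116 human colon cancer cells, 600 per well in DMEM with 10% FBS, exposed to compounds for 72 hr at 37 deg C. ATP measured by CellTiter-Glo luminescence, normalized to DMSO cells and no-cell background.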
# [17] = molecular target: Ubiquitin carboxyl-terminal hydrolase 2 (Homo sapiens) (UniProt O75604); assay: qHTS for Inhibitors of Ubiquitin-specific Protease USP2a Using CHOP2 as the Reporter: K484 Substrate (AID 652173);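 note: cleavage of internally quenched K48 di-ubiquitin substrate measured as rising fluorescence over time; nearly all actives have a fitted effect of over 70% in size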
# How it was run: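 USP2 (dispensed at 5 nM) was pinned with compounds, then DiUb K48 internally quenched fluorescent substrate (dispensed at 100 nM) was added. The buffer was 20 mM Tris pH 8, 2 mM beta-mercaptoethanol and 0.05% CHAPS. Cleavage was read kinetically as rising fluorescence, Ex 525/Em 598.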
# Chain of Rap guanine nucleotide exchange factor 3 (Homo sapiens) (O95398 whole entry, looked up): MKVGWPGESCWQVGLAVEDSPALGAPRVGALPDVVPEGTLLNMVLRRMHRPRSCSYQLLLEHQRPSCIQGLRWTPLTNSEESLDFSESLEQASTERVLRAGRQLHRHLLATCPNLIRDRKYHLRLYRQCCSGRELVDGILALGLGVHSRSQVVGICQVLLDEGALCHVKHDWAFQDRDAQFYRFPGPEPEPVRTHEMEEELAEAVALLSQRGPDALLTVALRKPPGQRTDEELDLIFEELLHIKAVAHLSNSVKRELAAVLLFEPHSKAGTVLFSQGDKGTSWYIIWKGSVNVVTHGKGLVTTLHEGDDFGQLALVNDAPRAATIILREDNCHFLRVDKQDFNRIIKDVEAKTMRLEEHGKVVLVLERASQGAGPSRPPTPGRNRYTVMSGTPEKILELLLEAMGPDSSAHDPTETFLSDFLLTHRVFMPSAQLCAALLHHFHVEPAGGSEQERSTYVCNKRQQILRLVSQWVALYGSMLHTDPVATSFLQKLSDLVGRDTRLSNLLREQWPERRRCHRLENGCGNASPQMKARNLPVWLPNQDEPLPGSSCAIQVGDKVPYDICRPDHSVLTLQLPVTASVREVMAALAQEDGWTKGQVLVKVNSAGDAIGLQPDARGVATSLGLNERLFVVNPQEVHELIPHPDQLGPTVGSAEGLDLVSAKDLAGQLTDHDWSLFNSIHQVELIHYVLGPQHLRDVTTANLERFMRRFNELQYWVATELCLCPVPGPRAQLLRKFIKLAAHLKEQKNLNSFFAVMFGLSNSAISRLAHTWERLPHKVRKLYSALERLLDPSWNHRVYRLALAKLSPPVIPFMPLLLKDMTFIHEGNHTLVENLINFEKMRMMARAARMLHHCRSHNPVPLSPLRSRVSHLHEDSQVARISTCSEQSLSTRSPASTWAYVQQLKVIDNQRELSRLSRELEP
# Chain of Rap guanine nucleotide exchange factor 4 (Homo sapiens) (Q8WZA2 whole entry, looked up): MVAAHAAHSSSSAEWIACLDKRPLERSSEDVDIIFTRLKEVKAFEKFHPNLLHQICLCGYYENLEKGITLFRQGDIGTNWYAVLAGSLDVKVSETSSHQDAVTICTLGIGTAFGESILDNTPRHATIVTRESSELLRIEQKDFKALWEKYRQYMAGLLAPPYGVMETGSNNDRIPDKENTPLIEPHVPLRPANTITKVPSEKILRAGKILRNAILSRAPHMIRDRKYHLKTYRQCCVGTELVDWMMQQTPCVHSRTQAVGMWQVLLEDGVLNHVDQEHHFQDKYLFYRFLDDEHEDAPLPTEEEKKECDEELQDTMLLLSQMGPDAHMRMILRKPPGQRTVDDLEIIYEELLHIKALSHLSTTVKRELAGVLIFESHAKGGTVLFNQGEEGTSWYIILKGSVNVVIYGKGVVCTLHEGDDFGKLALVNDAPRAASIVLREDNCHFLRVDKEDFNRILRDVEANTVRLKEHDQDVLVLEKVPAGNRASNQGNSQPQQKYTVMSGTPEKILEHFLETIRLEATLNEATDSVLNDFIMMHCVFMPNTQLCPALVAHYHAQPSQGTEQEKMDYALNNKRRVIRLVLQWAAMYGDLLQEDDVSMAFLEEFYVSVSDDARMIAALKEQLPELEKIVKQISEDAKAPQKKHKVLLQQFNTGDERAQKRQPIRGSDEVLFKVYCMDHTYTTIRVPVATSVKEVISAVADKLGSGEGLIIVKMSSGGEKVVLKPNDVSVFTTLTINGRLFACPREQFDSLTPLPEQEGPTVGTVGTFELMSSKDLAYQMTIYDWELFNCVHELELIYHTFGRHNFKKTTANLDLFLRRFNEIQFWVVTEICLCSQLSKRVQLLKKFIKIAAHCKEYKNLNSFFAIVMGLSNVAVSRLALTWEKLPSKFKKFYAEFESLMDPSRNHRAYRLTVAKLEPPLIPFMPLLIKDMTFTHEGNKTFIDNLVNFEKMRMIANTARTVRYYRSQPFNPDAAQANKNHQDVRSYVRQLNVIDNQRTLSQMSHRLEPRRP
# Chain of Cytochrome P450 2C19 (Homo sapiens) (P33261 whole entry, looked up): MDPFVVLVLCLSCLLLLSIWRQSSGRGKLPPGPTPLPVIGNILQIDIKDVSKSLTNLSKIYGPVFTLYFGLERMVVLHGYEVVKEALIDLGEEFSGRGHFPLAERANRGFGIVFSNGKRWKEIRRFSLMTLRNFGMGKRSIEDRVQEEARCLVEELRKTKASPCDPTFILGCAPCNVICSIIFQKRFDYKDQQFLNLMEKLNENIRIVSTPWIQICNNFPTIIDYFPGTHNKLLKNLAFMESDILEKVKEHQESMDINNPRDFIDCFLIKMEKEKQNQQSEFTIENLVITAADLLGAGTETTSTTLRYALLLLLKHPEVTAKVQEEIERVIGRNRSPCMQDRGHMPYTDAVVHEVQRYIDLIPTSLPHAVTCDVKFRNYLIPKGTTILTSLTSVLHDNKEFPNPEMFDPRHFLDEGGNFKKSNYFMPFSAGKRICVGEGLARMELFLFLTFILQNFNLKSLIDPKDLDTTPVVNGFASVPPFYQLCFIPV
# Chain of Pyruvate kinase PKM (Homo sapiens) (P14618 whole entry, looked up): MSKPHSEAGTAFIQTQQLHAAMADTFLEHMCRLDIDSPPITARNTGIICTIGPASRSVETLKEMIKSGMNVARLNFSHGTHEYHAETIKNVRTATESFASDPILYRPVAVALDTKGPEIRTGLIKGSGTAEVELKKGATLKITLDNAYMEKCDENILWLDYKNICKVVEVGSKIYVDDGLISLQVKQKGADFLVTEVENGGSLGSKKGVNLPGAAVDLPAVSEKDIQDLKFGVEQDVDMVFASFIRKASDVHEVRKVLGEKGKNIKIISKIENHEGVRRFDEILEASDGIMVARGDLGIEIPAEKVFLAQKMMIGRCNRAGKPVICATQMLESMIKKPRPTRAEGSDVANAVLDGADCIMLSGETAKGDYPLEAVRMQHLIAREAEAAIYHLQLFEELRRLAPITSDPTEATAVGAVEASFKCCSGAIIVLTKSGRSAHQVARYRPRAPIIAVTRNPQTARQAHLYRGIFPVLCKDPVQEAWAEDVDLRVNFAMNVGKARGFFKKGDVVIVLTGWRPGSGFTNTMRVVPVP
# Chain of Pyruvate kinase (Leishmania mexicana) (Q27686 2-499 E452W): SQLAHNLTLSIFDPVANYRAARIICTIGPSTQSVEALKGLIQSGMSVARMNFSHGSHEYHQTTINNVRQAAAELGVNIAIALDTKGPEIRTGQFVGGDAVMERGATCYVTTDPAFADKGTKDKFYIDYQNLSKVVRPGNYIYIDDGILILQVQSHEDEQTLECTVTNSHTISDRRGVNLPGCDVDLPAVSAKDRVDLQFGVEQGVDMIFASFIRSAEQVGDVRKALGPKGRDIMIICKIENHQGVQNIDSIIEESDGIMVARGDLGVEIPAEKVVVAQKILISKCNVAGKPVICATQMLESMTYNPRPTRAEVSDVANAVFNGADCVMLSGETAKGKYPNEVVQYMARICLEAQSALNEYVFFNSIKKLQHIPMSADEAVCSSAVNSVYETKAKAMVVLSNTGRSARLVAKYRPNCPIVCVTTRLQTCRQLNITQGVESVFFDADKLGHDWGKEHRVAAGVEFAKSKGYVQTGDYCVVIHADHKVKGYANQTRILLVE
# Chain of Ubiquitin carboxyl-terminal hydrolase 2 (Homo sapiens) (O75604 whole entry, looked up): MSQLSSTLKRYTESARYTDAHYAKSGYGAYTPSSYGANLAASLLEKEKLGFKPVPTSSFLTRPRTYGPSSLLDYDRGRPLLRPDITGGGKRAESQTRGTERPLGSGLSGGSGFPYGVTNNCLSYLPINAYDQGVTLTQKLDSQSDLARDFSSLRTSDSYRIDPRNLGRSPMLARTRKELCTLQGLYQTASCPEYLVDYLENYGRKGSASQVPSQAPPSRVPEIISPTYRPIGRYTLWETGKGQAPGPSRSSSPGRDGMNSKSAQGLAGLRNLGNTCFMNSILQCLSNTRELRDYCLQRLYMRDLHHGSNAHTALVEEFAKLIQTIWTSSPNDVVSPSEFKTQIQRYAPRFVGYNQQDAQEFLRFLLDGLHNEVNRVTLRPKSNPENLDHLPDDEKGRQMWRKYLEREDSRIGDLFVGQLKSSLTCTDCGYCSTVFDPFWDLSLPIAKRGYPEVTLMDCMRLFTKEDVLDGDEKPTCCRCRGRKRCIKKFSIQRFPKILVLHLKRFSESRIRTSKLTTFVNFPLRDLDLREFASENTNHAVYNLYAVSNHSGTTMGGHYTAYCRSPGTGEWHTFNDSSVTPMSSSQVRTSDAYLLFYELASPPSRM
# Chain of Cytochrome P450 2D6 (Homo sapiens) (P10635 whole entry, looked up): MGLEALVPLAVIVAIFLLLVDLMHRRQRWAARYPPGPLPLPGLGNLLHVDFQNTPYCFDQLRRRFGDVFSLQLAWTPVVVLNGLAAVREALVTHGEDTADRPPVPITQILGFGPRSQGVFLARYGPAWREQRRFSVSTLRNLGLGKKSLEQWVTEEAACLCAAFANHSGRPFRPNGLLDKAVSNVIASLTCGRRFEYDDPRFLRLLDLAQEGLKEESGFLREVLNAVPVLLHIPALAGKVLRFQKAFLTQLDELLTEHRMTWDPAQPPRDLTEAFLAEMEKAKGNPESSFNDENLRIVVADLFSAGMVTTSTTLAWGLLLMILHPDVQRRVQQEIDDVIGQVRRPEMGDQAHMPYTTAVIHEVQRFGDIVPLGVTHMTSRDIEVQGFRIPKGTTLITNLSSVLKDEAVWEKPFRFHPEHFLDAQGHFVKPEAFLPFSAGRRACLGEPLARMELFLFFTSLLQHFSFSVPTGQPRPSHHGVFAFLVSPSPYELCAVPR
smiles,measurement,setting,value
CC[C@@H](C)[C@H]1O[C@]2(CC[C@@H]1C)C[C@@H]1C[C@@H](C/C=C(\C)[C@@H](O[C@@H]3C[C@H](OC)[C@H](O[C@H]4C[C@H](OC)[C@@H](O)[C@H](C)O4)[C@H](C)O3)[C@@H](C)/C=C/C=C3\CO[C@@H]4[C@@H](O)C(C)=C[C@@H](C(=O)O1)[C@]34O)O2,Potency,[1],inactive
CN1C2CC(OC(=O)C(CO)c3ccccc3)CC1C1OC12 (configuration not stated),outcome,[2],inactive
same,activation,[3],2.48% [at 17.1 µM]
same,"activity change, negative = inhibition",[4],-4.32% [at 12.7 µM]
same,outcome,[5],inactive
same,activation,[6],0.0134% [at 30.8 µM]
N[C@H](Cc1ccc(O)c(O)c1)C(=O)O,outcome,[7],inactive
N=C1Sc2ccccc2C2=NCCCN12,Potency,[8],inactive
same,Potency,[9],7.94 µM (active)
CN1C(=O)CCC1c1cccnc1 (configuration not stated),outcome,[10],inactive
same,outcome,[11],inactive
NCCCCNS(=O)(=O)c1cccc2c(Cl)cccc12,Potency,[12],10 µM (active)
CCSC(N)=Nc1ccc(C(F)(F)F)cc1,outcome,[13],inactive
CCCC(=O)NCCc1c2n(c3ccc(OC)cc13)Cc1ccccc1-2,Potency,[14],0.398 µM (active)
O=S(=O)(Nc1nccs1)c1ccc(Nc2nc(-c3ccccc3)cs2)cc1,outcome,[15],inactive
same,Potency,[16],inactive
same,Potency,[17],inactive
